Reference: PubChem BioAssay
The source made the active and inactive calls.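 The calls were made as follows, unless noted: active = visual image review flags a hit and inhibition of aggregation exceeds 20%; inconclusive = visual hit but inhibition at or below 20%; inactive = no hit on visual image review.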

Columns and labels:
[1] = inhibitors of TNFa-induced NFkB p65 translocation, primary screen, imaging, HUVEC, MLSMR starter and 10KST1 sets (AID 438;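 active = inhibition above 20% together with a positive visual image hit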;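 also: compound added about 3h40 before a 20 min TNFalpha stimulation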;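 as to inhibition: signal is the nuclear over cytoplasmic p65 intensity ratio per well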); conditions: HUVEC TNFa-induced p65 nuclear translocation; cell count: measured here: nuclei count (cytotoxicity indicator), at 2.08 µM; inhibition: at 2 µM, stronger effect = higher value, 0% TNFa-plus-vehicle, 100% no-TNFa wells
[2] = inhibitors of mutant huntingtin aggregation, primary screen, imaging, exon1htt(103Q)mCFP cells, high-content imaging (AID 483); conditions: exon1htt(103Q)mCFP cell line, aggregate imaging, at 2 µM; inhibition of aggregation: stronger effect = higher value; nuclei count: measured here: cell count, toxicity;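 also: compound exposure lasted 3 days before fixation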;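 as to nuclei count: percent of the per-plate median nuclei count of sample wells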
[3] = inhibitors of E-selectin induction by TNFa, primary screen, imaging, HUVEC, immunofluorescence, MLSMR starter and 10KST1 sets (AID 487;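 active = visually confirmed hit in the image check and inhibition above 20%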;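 as to inhibition: signal is fraction of cell area covered by stained E-selectin grains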;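 as to nuclei count: 100% = median nuclei count of all wells on the same plate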); conditions: HUVEC TNFalpha-induced E-selectin immunofluorescence imaging, at 2 µM; inhibition: stronger effect = higher value; nuclei count: measured here: cell number, toxicity
[4] = target: Voltage-gated potassium channel subunit beta-2 (Rattus norvegicus) (UniProt P62483); test: KvBeta enzyme negative modulators, primary screen, biochemical, NADPH fluorescence (AID 622;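 active = fluorescence slope higher than the sample average by over 3 SD, cut at about -0.22 in these data, passing the limit was not always enough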;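 also: slope of raw intensity against log time taken from 70 to 1610 s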); conditions: recombinant KvBeta, 4-cyanobenzaldehyde reduction, at 10 µM, stronger effect = higher value
[5] = target: Voltage-gated potassium channel subunit beta-2 (Rattus norvegicus) (UniProt P62483); test: KvBeta positive modulators, primary screen, biochemical, NADPH fluorescence (AID 623;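 active = NADPH fluorescence slope more negative than the mean of all samples by about 3 SD, 99.7% confidence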;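 also: fluorescence intensity change per second fitted from 20 to 320 s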); conditions: Recombinant KvBeta, NADPH fluorescence decrease slope, 10 min; at 10 µM; stronger effect = lower value
[6] = target: Alpha-2C adrenergic receptor (Homo sapiens) (UniProt P18825); test: modulators of alpha2C/GIRK thallium flux, primary screen, cell-based, HEK293 alpha2C/GIRK1/2 (AID 624;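 active = fluorescence slope after compound addition differing from the mean of all screened samples at 99.7% confidence, in either direction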;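 also: slope of fluorescence ratio to pre-addition baseline per second over 15 to 24 s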); conditions: thallium flux BTC fluorescence, at 10 µM, actives lie on both sides
[7] = inhibitors of Sendai virus-induced IRF3 signaling, primary screen, TLR/RLR signaling modifier project, cell-based, Sendai virus stimulus, luciferase, 10K MLSCN set (AID 602276;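 active = inhibition at or above 50% at 10 µM; inactive = inhibition below 50%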;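 also: firefly luciferase from ISG56 promoter only with Renilla not read in this screen; 0% = Sendai virus plus DMSO and 100% = medium plus DMSO without virus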); conditions: HEK293 RL24 IRF3 luciferase reporter, at 10 µM, stronger effect = higher value
[8] = inhibitors of poly I:C-induced TLR3 signaling, primary screen, cell-based, poly I:C stimulus, luciferase, 10K MLSCN set (AID 602277;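 active = inhibition of the reporter signal at or above 50%; inactive = inhibition below 50%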); conditions: HEK293-TLR3 RL24 IRF3 luciferase reporter, at 10 µM, stronger effect = higher value

Voltage-gated potassium channel subunit beta-2 (Rattus norvegicus), sequence (P62483 whole entry, looked up): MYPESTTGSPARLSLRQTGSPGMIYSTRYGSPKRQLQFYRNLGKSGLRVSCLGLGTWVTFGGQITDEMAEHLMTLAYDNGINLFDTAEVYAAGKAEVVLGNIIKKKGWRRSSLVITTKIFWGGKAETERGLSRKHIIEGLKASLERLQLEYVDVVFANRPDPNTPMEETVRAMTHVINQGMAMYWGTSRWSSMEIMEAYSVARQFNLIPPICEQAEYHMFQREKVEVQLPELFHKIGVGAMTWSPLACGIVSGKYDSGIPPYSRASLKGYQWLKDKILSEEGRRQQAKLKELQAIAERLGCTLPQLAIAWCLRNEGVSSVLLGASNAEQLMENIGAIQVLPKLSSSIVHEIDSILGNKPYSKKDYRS
Alpha-2C adrenergic receptor (Homo sapiens), sequence (P18825 whole entry, looked up): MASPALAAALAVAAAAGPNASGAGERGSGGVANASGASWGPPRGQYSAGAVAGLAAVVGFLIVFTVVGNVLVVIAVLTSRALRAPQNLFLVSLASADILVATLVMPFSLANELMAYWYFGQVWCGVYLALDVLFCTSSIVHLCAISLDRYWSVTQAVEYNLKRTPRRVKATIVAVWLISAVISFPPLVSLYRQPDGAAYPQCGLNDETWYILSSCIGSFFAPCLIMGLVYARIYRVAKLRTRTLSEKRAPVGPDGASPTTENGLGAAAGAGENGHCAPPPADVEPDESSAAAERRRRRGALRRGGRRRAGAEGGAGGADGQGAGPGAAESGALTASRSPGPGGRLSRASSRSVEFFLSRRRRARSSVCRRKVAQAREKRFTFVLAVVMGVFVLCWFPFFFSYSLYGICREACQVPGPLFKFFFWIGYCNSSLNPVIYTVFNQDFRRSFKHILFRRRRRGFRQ

SMILES	cell count [1]	inhibition [1]	inhibition of aggregation [2]	nuclei count [2] [%]	inhibition [3]	nuclei count [3] [%]	fluorescence slope [4]	NADPH fluorescence slope [5]	slope [6]	inhibition [7]	inhibition [8]
CC(C)C(NC(=O)c1ccc(S(=O)(=O)N2CCOCC2)cc1)c1nc2ccccc2[nH]1 (centres undefined)	276	15.9% (inactive)	-10.8% (inactive)	114	8.4% (inactive)	98.7	-0.436 (inactive)	-9.2e-05 (inactive)	0.00591 (inactive)	13.3% (inactive)	26% (inactive)
COc1ccc(C(C)=O)c(OC(=O)c2ccc(OC)c(OC)c2)c1	372	-0.3% (inactive)	3.6% (inactive)	88.8	-76% (inactive)	100	-0.376 (inactive)	8.8e-06 (inactive)	0.00658 (inactive)	13.2% (inactive)	22.8% (inactive)
COc1ccc(C)cc1-n1nnnc1SCC(=O)Nc1cc(C)on1	452	2.5% (inactive)	-18% (inactive)	96.7	-330% (inactive)	150	-0.6 (inactive)	-3.5e-05 (inactive)	0.00592 (inactive)	2.92% (inactive)	12.5% (inactive)
CC(C)(C)n1ncc2c(=O)n(CC(=O)NCc3ccc(F)cc3)cnc21	403	9.3% (inactive)	14.9% (inactive)	95.8	18.8% (inactive)	91.1	-0.367 (inactive)	-5.3e-05 (inactive)	0.00547 (inactive)	-15.8% (inactive)	-46.6% (inactive)
CCOC(=O)/N=C(/NC(=O)Nc1ccc(C(=O)OCC)cc1)OC	266	-3.6% (inactive)	17% (inactive)	92.2	7.6% (inactive)	108	-0.583 (inactive)	-6e-05 (inactive)	0.00625 (inactive)	13.9% (inactive)	23.9% (inactive)
Cc1nnc(SCC(=O)Nc2sc3c(c2C#N)CCCC3)[nH]c1=O	368	2.8% (inactive)	-12.9% (inactive)	114	-31.8% (inactive)	108	-0.441 (inactive)	1.2e-05 (inactive)	0.00274 (inactive)	8.57% (inactive)	39.4% (inactive)
Cc1ccc(-n2nnnc2SCC(=O)c2cc(C)n(-c3cc(C)on3)c2C)cc1	844	-12.4% (inactive)	-7.8% (inactive)	101	-36.4% (inactive)	106	-0.595 (inactive)	8.7e-07 (inactive)	0.00585 (inactive)	12.6% (inactive)	18.7% (inactive)
Cc1c(C(=O)NCc2ccccn2)sc2nc(-c3ccc(F)cc3)cn12	482	-5.5% (inactive)	-10% (inactive)	61.1	10.9% (inactive)	104	-0.502 (inactive)	1.3e-05 (inactive)	0.00621 (inactive)	17.6% (inactive)	-13.7% (inactive)
CCc1nnc(NC(=O)c2cc3ccccc3oc2=O)s1	597	-9.6% (inactive)	15.7% (inactive)	96.9	-67.3% (inactive)	96.3	-0.57 (inactive)	-2e-05 (inactive)	0.00433 (inactive)	-9.54% (inactive)	-77.5% (inactive)
O=C(COc1ccccc1)NCC(c1cccs1)N1CCOCC1 (centres undefined)	412	9% (inactive)	2% (inactive)	101	-82.3% (inactive)	112	-0.453 (inactive)	0.000103 (inactive)	0.00649 (inactive)	-14.3% (inactive)	-11.6% (inactive)
Cc1cc(C)n(-c2cc(N3CCOCC3)ncn2)n1	690	-9.8% (inactive)	3% (inactive)	89.8	-69.3% (inactive)	125	-0.436 (inactive)	-3.4e-06 (inactive)	0.00484 (inactive)	2.82% (inactive)	0.822% (inactive)
O=C(CN(Cc1ccco1)C(=O)CNS(=O)(=O)c1ccc(F)cc1)NCCc1ccccc1	520	-2.1% (inactive)	-2.1% (inactive)	92.1	-38.5% (inactive)	112	-0.481 (inactive)	-2.9e-05 (inactive)	0.00696 (inactive)	-0.0533% (inactive)	19.8% (inactive)
Cc1cc(NC(=O)CSc2nccn2-c2ccc(F)cc2)no1	433	-0.3% (inactive)	-13.1% (inactive)	111	-184% (inactive)	114	-0.6 (inactive)	9.8e-06 (inactive)	0.00665 (inactive)	13.6% (inactive)	3.73% (inactive)
COc1cc(OC)cc(-c2nnc(SCC(=O)Nc3cc(C)on3)o2)c1	230	0.6% (inactive)	32.6% (inactive)	77.5	-264% (inactive)	111	-0.347 (inactive)	-2.3e-05 (inactive)	0.00422 (inactive)	7.23% (inactive)	31.7% (inactive)
